# PubChem BioAssay AID1490 (National Center for Advancing Translational Sciences (NCATS), 2009)
# In all, about 310,000 compounds went through this assay and about 11,000 (3.5%) were called active. Inconclusive results (about 4%) are left out. The sample as a whole holds a higher share of actives than the screen did. Values without a mark were called inactive. Calls follow the shape of the dose curve; as a rule, active = well fitted inhibition curve with a large enough effect; inconclusive = small, poorly fitted or top-dose-only effect, or another doubt; inactive = no such curve, though single readings can be large or run the other way. Non-standard residues stand in square brackets, D forms with d. Residues, ends and D or L forms follow the SMILES beside them. Groups on a side chain read outwards from the residue. *: point of attachment. X1 = CCC(C)C(N)C1=NC(C(=O)*)CS1; Orn = NCCC[CH](N)C(=O)O
# Target: 4'-phosphopantetheinyl transferase ffp (Bacillus subtilis) (UniProt Q9F4F7)
# Test: qHTS Assay for Inhibitors of Bacillus subtilis Sfp phosphopantetheinyl transferase (PPTase);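 also: the enzyme is Sfp with the accession as filed and its product quenches rhodamine fluorescence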;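 as to largest response in the series, negative = inhibition: 0% = enzyme reaction without inhibitor and -100% = no enzyme wells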
# Settings: Biochemical Sfp PPTase activity
# Summary of the method: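 Fluorescence-quenching assay: 15 nM Sfp-PPTase preincubated 15 min at room temperature with compound, then 5 uM rhodamine-CoA and 12.5 uM BHQ-2-labelled YbbR peptide added. Fluorescence (ex 525/em 598 nm) read at start and after 30 min; difference gives rate.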
# Potency is read from the fitted curve at half-maximal effect.
Structure (SMILES),Potency,"largest response in the series, negative = inhibition [%]"
COc1ccccc1NC(=O)CCC(=O)N1CC(C)Oc2ccc(C)cc21 (stereo not given),,6.52
O=C(Nc1ccc2nccnc2c1)c1ccco1,,15.4
NC(=O)c1oc2ccccc2c1NC(=O)Cc1ccccc1,,0.75
COc1cc(C)cc(CN2CCC(Cc3ccccc3)CC2)c1O,,15.6
O=c1ccc2cc(S(=O)(=O)NCCCc3ccccc3)ccc2[nH]1,,6.03
O=P(O)(O)OC[C@H](O)CO,,16.8
C[C@H](NC(=O)OC(C)(C)C)c1nnc(SCC(=O)Nc2ccc(Br)cc2)o1,,20
CCn1c(SCc2ccccc2)nc2c(c1=O)SCC2,,11.2
Cn1c(CSCC(=O)Nc2ccccc2)nnc1SCc1ccccc1,,-1.75
CC[C@]1([C@H]2O[C@@H]([C@@H]3O[C@](O)(CO)[C@@H](C)C[C@H]3C)C[C@H]2C)CC[C@@H]([C@]2(C)CC[C@@]3(C[C@@H](O)[C@@H](C)[C@@H]([C@H](C)[C@H](OC)[C@H](C)C(=O)O)O3)O2)O1,,15.5
O=C(Nc1cccc(Cl)c1)OCc1ccccn1,,3.07
CSc1nc2ccc(S(=O)(=O)N3CCc4ccccc43)cc2s1,,7.95
CCOc1ccc(OCC)c(-c2c(=O)n(OCc3ccc(Cl)cc3)c3ccccc3[n+]2[O-])c1,100 µM (active),
Cc1cc(=O)n2nc(N3CCCC(C(=O)NCc4cccc(Cl)c4)C3)sc2n1 (stereo not given),,8.1
CC(=O)c1ccc(N2CCN(CC(O)c3ccccc3)CC2)cc1 (stereo not given),,16.5
CCOC(=O)C1(Cc2ccccc2C)CCCN(C(=O)c2ccc(COC)o2)C1 (stereo not given),,-22.7
O=C(N/N=C/c1cc(Cl)cc([N+](=O)[O-])c1O)C(O)(c1ccccc1)c1ccccc1,,-0.479
CN(CCc1ccccn1)C1CCCN(S(=O)(=O)c2ccccc2Cl)C1 (stereo not given),,8.81
Cn1c(SCc2nc3ccccc3s2)nnc1-c1ccc2c(c1)OCO2,14.1 µM (active),
COc1ccc2[nH]c(=O)c(CNc3ccc(C)c(C)c3)cc2c1,50.1 µM (active),
COC(=O)[C@@]1(Cc2ccccc2)[C@H]2c3cc(C(=O)N4CCCC4)n(Cc4ccc(C)o4)c3C[C@H]2CN1C(=O)c1ccccc1,56.2 µM (active),
COc1cccc(CC(=O)N2CCc3nc(COc4ccccc4)c4c(c3C2)CO[C@@H](C)C4)c1,,-1.37
Cc1cc(C)cc(Oc2c(C(F)(F)F)oc3cc(OCC(=O)O)ccc3c2=O)c1,,5.59

Structure (SMILES),Potency,"largest response in the series, negative = inhibition [%]"
COC(=O)c1[nH]c2ccccc2c1NC(=O)CN1CCCc2ccccc21,39.8 µM (active),
CC(C)(C)C(=O)/C(C#N)=C/c1ccc(O)cc1,,8.9
Cc1cccc(NC(=O)C(C)SCc2ccccc2)c1 (stereo not given),,3.73
CN(C)C(=O)Cn1c(=O)n(S(=O)(=O)c2ccccc2)c2ccccc21,,-0.847
Cc1cc(OC(=O)c2ccc(OC(C)C)cc2)c([N+](=O)[O-])c(=O)[nH]1,,16.6
CCc1ccc(NC(=O)Cn2nnc(C(=O)NCc3ccc(OC)cc3)c2N)cc1,,4.14
CCOCCOC(=O)C(C)Oc1ccc(Oc2ncc(C(F)(F)F)cc2Cl)cc1 (stereo not given),,-1.26
CSc1ccccc1NC(=O)c1cc(C2CC2)on1,17.8 µM (active),
Cc1nn2c(c1-c1ccccc1)N=C(c1ccco1)CC2c1ccccc1 (stereo not given),15.8 µM (active),
CCOC(=O)N1CCN(C(=O)C(=O)Nc2sc3c(c2C#N)CC(C)(C)OC3)CC1,,-14.6
Cc1cccnc1NC(=O)CSc1nnc(COc2ccc(C(C)C)cc2)n1C,,-2.86
NS(=O)(=O)c1ccc(CCNC(=S)Nc2ccc(S(N)(=O)=O)cc2)cc1,20 µM (active),
CCOc1cc(C(=S)N2CCOCC2)ccc1OS(=O)(=O)c1ccc(Br)cc1,,22.9
CCC(C)C(N)C1=NC(C(=O)NC(CC(C)C)C(=O)NC(CCC(=O)O)C(=O)NC(C(=O)NCCCCC2NC(=O)C(CC(N)=O)NC(=O)C(CC(=O)O)NC(=O)C(Cc3cnc[nH]3)NC(=O)C(Cc3ccccc3)NC(=O)C(C(C)CC)NC(=O)C(CCCN)NC2=O)C(C)CC)CS1 (stereo not drawn) (cyclo(DNK([Ile-Glu-Leu-X1])[Orn]IFH); configuration not given here),,-53.6
Cc1nc2ccccc2c(=O)n1Cc1ccc([N+](=O)[O-])cc1,,-0.474
COc1cc(C(=O)NCc2cc3cc(Cl)ccc3n2C)cc(OC)c1OC,,9.69
Cc1oc2cc3oc(=O)ccc3cc2c1C,,6.39
O=C(NCc1ccco1)c1ccc([N+](=O)[O-])cc1Cl,,22.8
O=[N+]([O-])c1cc([N+](=O)[O-])c2cccnc2c1O,39.8 µM (active),
O=C(CN1C(=O)COc2ccc(Cl)cc21)N1CCOCC1,,9.91
Cc1cc(O)c(C2(O)C(=O)Nc3ccccc32)cc1C (stereo not given),,0.726
Cc1ccc(C2SCC(=O)N2c2ccccc2)cc1 (stereo not given),,-9.8
